Measurements reported in the supplement of paper PMC10849652.
The full data set covers some 8,800 targets. This sample favours those with a hit. About 0.5% of all pairs of compound and target were hits.

The targets below were run with c1cn2cc(-c3ccc4cn[nH]c4c3)nc(Nc3ccc(N4CCOCC4)cc3)c2n1 [entospletinib] (assay: log2 fold change, soluble protein after heating vs DMSO (PISA); higher = thermal stabilisation; K562 lysate, 10 uM; active = over 0.2 and 3.5 SD of the protein, either way, in both replicates (recomputed)).
Summary of the method: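 K562 pellets were dounce-homogenised in PBS pH 7.4 containing 1 mM MgCl2, and the crude extract, at 1 mg/mL protein, was exposed to 10 μM compound for 30 min. Aliquots were heated for 3 min across 48°C-58°C, pooled, brought to 0.5% NP-40 at 4°C and spun at 21,000xg for 90 min, with the supernatant taken as soluble protein. TMTpro 16plex LC-MS/MS with equalised channel sums quantified that protein. Values are log-two fold changes in thermal stability relative to solvent controls, taken from duplicates.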

UniProt O00221, sequence (O00221 whole entry, looked up): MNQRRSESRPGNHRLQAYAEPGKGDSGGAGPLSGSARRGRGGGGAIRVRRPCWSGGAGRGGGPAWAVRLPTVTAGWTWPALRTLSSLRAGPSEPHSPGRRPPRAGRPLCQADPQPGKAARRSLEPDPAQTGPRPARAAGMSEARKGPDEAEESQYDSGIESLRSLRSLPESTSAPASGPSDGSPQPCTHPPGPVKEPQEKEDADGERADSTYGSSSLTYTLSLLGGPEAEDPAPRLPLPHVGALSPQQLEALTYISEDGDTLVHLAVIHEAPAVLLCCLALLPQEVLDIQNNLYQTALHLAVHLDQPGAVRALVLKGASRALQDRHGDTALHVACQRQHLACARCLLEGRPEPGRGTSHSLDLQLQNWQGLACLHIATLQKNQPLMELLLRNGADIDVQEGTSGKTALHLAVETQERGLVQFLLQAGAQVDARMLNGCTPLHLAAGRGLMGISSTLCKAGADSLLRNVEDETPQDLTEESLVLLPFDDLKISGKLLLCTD
UniProt Q9Y530, sequence (Q9Y530 whole entry, looked up): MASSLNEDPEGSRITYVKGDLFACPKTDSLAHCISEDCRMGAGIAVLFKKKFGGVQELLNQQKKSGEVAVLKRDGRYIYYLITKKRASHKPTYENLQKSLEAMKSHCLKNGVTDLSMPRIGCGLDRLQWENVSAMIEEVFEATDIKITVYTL
UniProt P08651, sequence (P08651 whole entry, looked up): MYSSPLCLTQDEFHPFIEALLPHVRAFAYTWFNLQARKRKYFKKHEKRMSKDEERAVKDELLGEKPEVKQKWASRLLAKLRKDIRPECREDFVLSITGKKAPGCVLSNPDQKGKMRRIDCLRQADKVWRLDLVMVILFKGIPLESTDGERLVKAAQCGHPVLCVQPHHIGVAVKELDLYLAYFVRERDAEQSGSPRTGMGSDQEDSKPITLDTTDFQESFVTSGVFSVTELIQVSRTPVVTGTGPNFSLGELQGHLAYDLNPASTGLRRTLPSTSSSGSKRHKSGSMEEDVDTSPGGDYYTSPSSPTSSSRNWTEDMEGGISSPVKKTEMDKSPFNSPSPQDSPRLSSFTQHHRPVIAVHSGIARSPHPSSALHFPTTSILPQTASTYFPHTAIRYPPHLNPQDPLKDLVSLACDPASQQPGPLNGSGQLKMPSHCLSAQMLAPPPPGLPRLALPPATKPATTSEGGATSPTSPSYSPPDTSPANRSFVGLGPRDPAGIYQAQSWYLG
UniProt P04181, sequence (P04181 whole entry, looked up): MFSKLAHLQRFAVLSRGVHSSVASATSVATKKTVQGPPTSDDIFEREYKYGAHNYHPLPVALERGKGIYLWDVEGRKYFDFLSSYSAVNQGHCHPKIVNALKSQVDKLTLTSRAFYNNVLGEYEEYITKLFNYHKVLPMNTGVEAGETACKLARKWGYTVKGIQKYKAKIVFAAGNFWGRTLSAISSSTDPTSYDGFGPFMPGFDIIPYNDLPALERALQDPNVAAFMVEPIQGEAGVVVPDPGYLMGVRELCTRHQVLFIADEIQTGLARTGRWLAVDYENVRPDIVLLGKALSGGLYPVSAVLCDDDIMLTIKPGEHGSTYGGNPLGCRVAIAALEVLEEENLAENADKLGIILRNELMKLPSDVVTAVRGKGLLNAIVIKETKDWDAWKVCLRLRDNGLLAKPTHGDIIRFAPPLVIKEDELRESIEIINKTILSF
UniProt Q9Y5B6, sequence (Q9Y5B6 whole entry, looked up): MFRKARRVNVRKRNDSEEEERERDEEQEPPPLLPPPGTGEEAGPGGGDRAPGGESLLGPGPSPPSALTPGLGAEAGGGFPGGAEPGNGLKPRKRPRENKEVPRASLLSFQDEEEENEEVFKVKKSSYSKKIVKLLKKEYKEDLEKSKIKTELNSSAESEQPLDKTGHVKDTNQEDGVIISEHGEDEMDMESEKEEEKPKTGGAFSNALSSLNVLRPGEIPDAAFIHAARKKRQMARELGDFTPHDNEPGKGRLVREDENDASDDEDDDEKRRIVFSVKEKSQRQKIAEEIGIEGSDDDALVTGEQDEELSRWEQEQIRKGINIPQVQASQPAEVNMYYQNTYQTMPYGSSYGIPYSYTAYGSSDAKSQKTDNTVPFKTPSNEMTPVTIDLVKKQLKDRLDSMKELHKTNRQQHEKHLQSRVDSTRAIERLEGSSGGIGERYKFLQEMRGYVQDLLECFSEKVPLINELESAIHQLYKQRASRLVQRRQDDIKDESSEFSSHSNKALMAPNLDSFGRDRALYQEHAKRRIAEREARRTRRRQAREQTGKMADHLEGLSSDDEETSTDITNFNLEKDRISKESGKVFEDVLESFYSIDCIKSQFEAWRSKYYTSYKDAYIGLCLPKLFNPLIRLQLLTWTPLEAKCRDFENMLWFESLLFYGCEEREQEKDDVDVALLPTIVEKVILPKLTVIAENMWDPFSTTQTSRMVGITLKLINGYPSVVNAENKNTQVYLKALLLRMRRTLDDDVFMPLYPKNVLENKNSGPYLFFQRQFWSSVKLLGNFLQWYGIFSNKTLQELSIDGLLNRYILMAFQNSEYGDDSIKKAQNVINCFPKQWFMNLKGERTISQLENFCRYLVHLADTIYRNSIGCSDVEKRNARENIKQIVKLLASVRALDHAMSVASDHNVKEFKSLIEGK
UniProt Q9Y314, sequence (Q9Y314 whole entry, looked up): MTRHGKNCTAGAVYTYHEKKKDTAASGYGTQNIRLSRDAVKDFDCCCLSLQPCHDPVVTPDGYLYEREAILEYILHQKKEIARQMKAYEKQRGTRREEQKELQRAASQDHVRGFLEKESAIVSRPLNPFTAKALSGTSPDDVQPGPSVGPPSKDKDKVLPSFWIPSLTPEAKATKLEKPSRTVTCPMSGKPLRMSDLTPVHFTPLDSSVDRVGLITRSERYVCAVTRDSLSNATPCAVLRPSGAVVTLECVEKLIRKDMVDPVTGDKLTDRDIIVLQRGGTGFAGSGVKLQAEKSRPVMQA
UniProt P10244, sequence (P10244 whole entry, looked up): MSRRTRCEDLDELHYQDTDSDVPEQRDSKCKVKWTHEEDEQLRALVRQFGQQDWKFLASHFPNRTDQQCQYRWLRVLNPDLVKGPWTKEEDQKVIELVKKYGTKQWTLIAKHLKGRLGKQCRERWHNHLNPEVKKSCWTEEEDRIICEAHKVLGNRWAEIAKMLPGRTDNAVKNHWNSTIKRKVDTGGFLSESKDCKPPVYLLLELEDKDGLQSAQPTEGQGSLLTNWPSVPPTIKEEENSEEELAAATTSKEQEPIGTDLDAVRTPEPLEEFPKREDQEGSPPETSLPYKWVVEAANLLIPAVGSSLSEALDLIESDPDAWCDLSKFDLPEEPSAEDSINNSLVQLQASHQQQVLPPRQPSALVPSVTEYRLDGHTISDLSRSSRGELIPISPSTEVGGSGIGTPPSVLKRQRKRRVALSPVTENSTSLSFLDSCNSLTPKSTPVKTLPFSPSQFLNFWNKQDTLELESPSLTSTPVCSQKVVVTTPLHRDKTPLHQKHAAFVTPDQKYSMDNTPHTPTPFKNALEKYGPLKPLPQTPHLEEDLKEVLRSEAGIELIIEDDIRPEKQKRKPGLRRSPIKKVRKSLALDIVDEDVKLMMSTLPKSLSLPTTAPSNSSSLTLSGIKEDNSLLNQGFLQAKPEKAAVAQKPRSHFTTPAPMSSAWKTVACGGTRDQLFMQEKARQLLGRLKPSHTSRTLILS
UniProt Q8TAT6, sequence (Q8TAT6 whole entry, looked up): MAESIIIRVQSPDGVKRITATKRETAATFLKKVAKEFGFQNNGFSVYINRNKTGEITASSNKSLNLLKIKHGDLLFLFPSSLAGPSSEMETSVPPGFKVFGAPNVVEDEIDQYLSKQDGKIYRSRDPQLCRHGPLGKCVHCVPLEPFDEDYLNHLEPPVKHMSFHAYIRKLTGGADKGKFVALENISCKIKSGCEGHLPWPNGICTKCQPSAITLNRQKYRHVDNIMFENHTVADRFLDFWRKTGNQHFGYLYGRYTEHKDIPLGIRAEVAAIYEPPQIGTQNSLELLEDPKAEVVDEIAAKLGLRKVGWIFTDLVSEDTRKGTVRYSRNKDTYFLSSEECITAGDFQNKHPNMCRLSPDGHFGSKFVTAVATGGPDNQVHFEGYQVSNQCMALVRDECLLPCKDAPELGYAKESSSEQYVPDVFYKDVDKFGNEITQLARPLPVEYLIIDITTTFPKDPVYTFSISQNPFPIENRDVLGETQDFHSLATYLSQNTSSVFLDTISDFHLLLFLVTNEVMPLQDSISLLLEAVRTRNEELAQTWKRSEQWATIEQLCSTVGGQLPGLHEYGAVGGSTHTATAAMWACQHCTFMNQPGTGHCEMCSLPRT
UniProt Q9NTK5, sequence (Q9NTK5 whole entry, looked up): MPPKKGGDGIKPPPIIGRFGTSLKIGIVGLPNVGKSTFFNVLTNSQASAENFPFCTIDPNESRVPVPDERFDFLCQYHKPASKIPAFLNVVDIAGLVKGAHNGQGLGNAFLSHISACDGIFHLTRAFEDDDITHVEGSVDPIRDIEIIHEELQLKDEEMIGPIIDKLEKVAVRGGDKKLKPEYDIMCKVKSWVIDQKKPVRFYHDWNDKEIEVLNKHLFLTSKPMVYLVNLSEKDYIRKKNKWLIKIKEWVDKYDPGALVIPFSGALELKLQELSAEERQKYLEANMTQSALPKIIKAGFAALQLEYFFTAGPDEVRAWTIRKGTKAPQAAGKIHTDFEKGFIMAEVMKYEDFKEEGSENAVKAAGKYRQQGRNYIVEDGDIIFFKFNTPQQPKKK
UniProt P80303, sequence (P80303 whole entry, looked up): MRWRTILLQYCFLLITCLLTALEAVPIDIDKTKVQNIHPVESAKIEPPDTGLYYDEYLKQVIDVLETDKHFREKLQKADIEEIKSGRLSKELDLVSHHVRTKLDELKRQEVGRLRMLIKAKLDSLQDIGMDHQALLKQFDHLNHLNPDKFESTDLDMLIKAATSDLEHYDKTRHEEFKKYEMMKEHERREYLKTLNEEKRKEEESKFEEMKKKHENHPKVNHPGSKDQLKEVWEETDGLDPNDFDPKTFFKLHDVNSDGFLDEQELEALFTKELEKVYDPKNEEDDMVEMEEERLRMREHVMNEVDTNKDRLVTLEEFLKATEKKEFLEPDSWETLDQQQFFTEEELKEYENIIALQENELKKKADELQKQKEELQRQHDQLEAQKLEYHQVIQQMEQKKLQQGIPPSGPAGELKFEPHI

log2 fold change, inactive:
NCOR1 (UniProt O75376) -0.01
NSL1 (UniProt Q96IY1) 0.03
NLRP2 (UniProt Q9NX02) 0.011
OAT (UniProt P04181) 0.029
MYBL2 (UniProt P10244) 0.025
NOSIP (UniProt Q9Y314) 0.013
MTMR6 (UniProt Q9Y217) 0.003
NMT1 (UniProt P30419) 0.034
NEK7 (UniProt Q8TDX7) 0.012
NUP93 (UniProt Q8N1F7) 0.022
NCAPD3 (UniProt P42695) -0.007
MYOM1 (UniProt P52179) 0.028
NFIC (UniProt P08651) -0.025
OSBPL6 isoform 5 (UniProt Q9BZF3) 0.113
PAK4 (UniProt O96013) 0.05
OLA1 (UniProt Q9NTK5) 0.043
MRPS12 (UniProt O15235) -0.046
NUP160 (UniProt Q12769) 0.009
NCKAP1L (UniProt P55160) 0.029
NPLOC4 isoform 2 (UniProt Q8TAT6) 0.031
NFATC2 (UniProt Q13469) -0.062
NOSTRIN (UniProt Q8IVI9) 0.018
NEDD8 (UniProt Q15843) -0.082
NFKBIE (UniProt O00221) -0.036
PAFAH1B3 (UniProt Q15102) -0.052
NUCB2 (UniProt P80303) -0.008
MTFP1 (UniProt Q9UDX5) -0.009
NIPBL (UniProt Q6KC79) 0.071
OGFR (UniProt Q9NZT2) -0.061
NDC1 (UniProt Q9BTX1) -0.016
NUP188 (UniProt Q5SRE5) -0.003
PAXBP1 (UniProt Q9Y5B6) -0.043
MVB12A (UniProt Q96EY5) 0.042
NUP133 (UniProt Q8WUM0) -0.033
OARD1 (UniProt Q9Y530) 0.024
